Screen size: about 340,000 compounds; about 2,300 (0.68%) were called active. Shown is part of a subset that was picked to be rich in actives. A number with no mark means an inactive call. No stated cut-off is given here; in the data, active means growth rescue above about 28% (passing the limit was not always enough); inconclusive means no clear call, values can overlap the other calls.
Experiment: rescue of yeast from PfHsp40 toxicity, primary screen, S. cerevisiae, ATP luminescence (AID 504582);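 further: yeast W303a lacking pdr1 and pdr3 grown in galactose medium; growth measured after three days at 30 °C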
Conditions: S. cerevisiae expressing PfHsp40, growth rescue, at 12.5 µM, active compounds read high
With Cn1nccc1NC(=O)Nc1ccc(OC(F)(F)F)cc1 the growth rescue was -0.0415%. For COc1ccc(CCNS(=O)(=O)c2cccc3cccnc23)cc1OC, the growth rescue was 0.122%. Molecule Cc1ccc(C(=O)OC2CCCN(C)C2)cc1 (configuration not stated) has a growth rescue of -1.37%. Molecule O=C(CSc1ccccn1)N1CCN(S(=O)(=O)c2ccc(Cl)cc2)CC1 has a growth rescue of -0.63%. For O=C(NCCC1=CCCCC1)c1ccc(Cl)c([N+](=O)[O-])c1, the growth rescue was 34.2% (active). For O=C(N/N=C\c1ccc(Br)cc1)c1ccc(Cn2cccn2)o1, the growth rescue was 0.111%. Molecule CCOC(=O)Nc1ccc2c(c1)N(C(=O)CCCl)c1ccccc1[S@]2=O has a growth rescue of 1.15%. O=C(c1cn(-c2ccccc2)nc1-c1cccnc1)N1CCN(S(=O)(=O)c2ccccc2F)CC1 showed a growth rescue of -0.533%. For CCCCC(C(=O)NC(C)(C)C)N(Cc1ccccc1)C(=O)c1snc(C(N)=O)c1N (configuration not stated), the growth rescue was 59.5% (active). Molecule Cc1c(NS(=O)(=O)c2cc(C(=O)NCCc3ccc(F)cc3)cc(Cl)c2Cl)c(=O)n(-c2ccccc2)n1C has a growth rescue of -0.709%. For COc1ccc(CS(=O)/C(Cl)=C(/Cl)C(=O)Nc2ccc(OC)nc2)cc1 (configuration not stated), the growth rescue was 81.6% (active). In the case of CCCNC(=O)CSc1nc(Cc2ccccc2)nc2ccccc12, the growth rescue is reported as 1.34%. O=C(Nc1sc2c(c1C(=O)O)CCC2)c1ccccc1F showed a growth rescue of 0.175%. In the case of COC(=O)[C@@H]1C[C@@]2(O)[C@@H](O)[C@@H](O)[C@@H](O)C[C@H]2N1Cc1ccc(C)s1, the growth rescue is reported as -0.441%. With O=C(N/N=C/c1ccc(Cl)c(Cl)c1)c1ccc2nc[nH]c2c1 the growth rescue was 0.517%. For COc1ccc(N2CCN(C(=O)CNC(=O)c3ccc(C(C)(C)C)cc3)CC2)cc1, the growth rescue was -0.643%. CCCCn1c(SCC(=O)N2CCOCC2)nc2c1c(=O)n(C)c(=O)n2C showed a growth rescue of -0.611%. COc1ccc(C(=O)C2CCCN(C(=O)c3cc4nc(C)cc(C)n4n3)C2)cc1F (configuration not stated) gave a growth rescue of -1.21%. With Cc1nn(Cc2ccccc2Cl)c(C)c1NC(=O)Cn1nc([N+](=O)[O-])c(Cl)c1C the growth rescue was -0.0385%. For O=C1C2N=NN(CC(=O)N3N=C(c4cccc5ccccc45)CC3c3ccccc3)C2C(=O)N1c1ccccc1 (configuration not stated), the growth rescue was -1.21%. With CCOC(=O)c1cnc(Nc2nc3ccccc3o2)nc1CSC(=S)N1CCCCC1 the growth rescue was -0.518%. With CCc1ccccc1NC(=O)CSc1nnc(-c2ccncc2)o1 the growth rescue was -0.233%. Molecule CN1CCN(C(=O)N2c3ccccc3CCc3ccccc32)CC1 has a growth rescue of -1.45%. For COc1cc(C)c(C)cc1S(=O)(=O)N1CCCc2ccccc21, the growth rescue was -0.881%. Cc1ccccc1CSCCNC(=O)c1ccc(Cl)c(S(=O)(=O)N2CCOCC2)c1 showed a growth rescue of 1.98%. With COc1ccc(-c2cc(=O)oc3cc(OC(C)C(=O)Nc4ccc(CN5CCOCC5)cc4)ccc23)cc1 (configuration not stated) the growth rescue was 0.401%. COc1ccc(C(=O)Nc2cc(C)c(NC(=O)c3ccccc3OC)cn2)cc1 showed a growth rescue of 1.75%. CC(C)NC(=O)N1CCN(c2ccncc2S(=O)(=O)N2CCCCC2)CC1 gave a growth rescue of -0.643%. In the case of O=C(N/N=C/c1sc(N2CCCCC2)nc1-c1cccs1)c1cccnc1, the growth rescue is reported as 140% (active). Molecule O=C(O)C1=C[C@H](c2cccs2)C[C@H](OCCCCO)O1 has a growth rescue of -1.21%. In the case of CC1(C)C=Cc2c(ccc3c2OC[C@@H](c2ccc(O)cc2O)C3)O1, the growth rescue is reported as 232% (active). CCCCCC(=O)N1CCN(S(=O)(=O)c2ccc3c(c2)OCCCO3)CC1 showed a growth rescue of 1.79%. In the case of O=C1C2(Cl)C3(Cl)C4(Cl)C(Cl)(Cl)C5(Cl)C3(Cl)C1(Cl)C5(Cl)C24Cl (configuration not stated), the growth rescue is reported as 78.8% (active). With CN(c1ccc(C(=O)NCCC2=CCCCC2)cc1)S(C)(=O)=O the growth rescue was -0.452%. In the case of CC(=O)c1ccc(OCC(O)CN2CCN(S(=O)(=O)c3cccc(Br)c3)CC2)cc1 (configuration not stated), the growth rescue is reported as 26.4% (active). COc1ccc(C(=O)COC(=O)COc2ccc(C)c(C)c2)cc1 showed a growth rescue of 0.0365%. Molecule CC(=O)c1ccc(NC(=O)c2ccc(-n3cncn3)c([N+](=O)[O-])c2)cc1 has a growth rescue of 0.873%. For CCCCCC(O)c1cccc(OCc2ccc3ccccc3n2)c1 (configuration not stated), the growth rescue was 57.6% (active). Work on Cc1ccc2[nH]c(C)c(CCNC(=O)NC3CCCCC3)c2c1 yielded a growth rescue of -0.354%. With O=C(NN1C(=O)C2CCCCC2C1=O)c1ccco1 (configuration not stated) the growth rescue was -1.05%. For CSc1ccc(CNCCN2CCOCC2)cc1, the growth rescue was -0.373%. O=C(Nc1ccc2ccccc2c1[N+](=O)[O-])c1ccccc1 showed a growth rescue of 0.461%. In the case of CCOc1ccccc1Oc1cn[nH]c1-c1ccc(OC)cc1O, the growth rescue is reported as 125% (active). CCN(CC)C(=O)C1CCC(C)(C(=O)O)C1(C)C (configuration not stated) showed a growth rescue of 1.46%. In the case of O=C(CSc1n[nH]c(-c2cccnc2)n1)Nc1ccc(Cl)cc1, the growth rescue is reported as -2.05%. Work on COc1ccc2sc(-c3ccc(S(C)(=O)=O)cc3)c(C#Cc3cncn3C)c2c1 yielded a growth rescue of -1.56%. In the case of Cc1c(C(=O)N2CCCC2)c(S(=O)(=O)NCC(C)c2ccccc2)c(C)n1C (configuration not stated), the growth rescue is reported as -0.332%. In the case of CCN(CC)c1ccc(/C=N/NC(=O)c2cnccn2)c(O)c1, the growth rescue is reported as 77.4% (active). With O=C(CCc1nc2sc3c(c2c(=O)[nH]1)CCCC3)NCC(=O)Nc1ccccc1Br the growth rescue was -1.97%. Molecule Cc1ccc(C)c(C(=O)N2CCC(n3nccc3NC(=O)C3CC3)CC2)c1 has a growth rescue of -0.915%. CC(C)(C)c1ccc(OC2=CS(=O)(=O)c3ccccc32)cc1 showed a growth rescue of 6.99%. O=C(O)c1cc2c(cc1NC(=O)c1c(F)cccc1Cl)OCCCO2 gave a growth rescue of -1.32%. Molecule c1ccc(-c2nccc(-c3ccc(-n4cnc5ccccc54)cc3)n2)nc1 has a growth rescue of 3.45%. Cc1cc(Cl)nc(NC(=O)Nc2cccc(Cl)c2)n1 showed a growth rescue of -0.042%. CN(C)Cc1c(O)ccc2c(=O)c(-c3ccccc3Cl)coc12 showed a growth rescue of -1.86%. With O=C(NC1=CC(=O)c2ccccc2C1=O)c1ccccc1 the growth rescue was 300% (active). Cc1cccnc1NC(=O)Cn1c(=O)oc2ccccc21 gave a growth rescue of 0.888%. In the case of CC[C@]1(O)C[C@@H]2CN(CCc3c([nH]c4ccccc34)[C@@](C(=O)OC)(c3cc4c(cc3OC)N(C)[C@H]3[C@@](O)(C(=O)OC)[C@H](OC(C)=O)[C@]5(CC)C=CCN6CC[C@]43[C@@H]65)C2)C1, the growth rescue is reported as -2.2%. In the case of C[C@H](NC(=O)c1ccccc1Cl)C(=O)OCCOc1cccc(Cl)c1, the growth rescue is reported as 4.16%. CCOC(=O)CNC(=O)CSc1ncccc1-c1nc2ccccc2[nH]1 showed a growth rescue of 0.257%. For COc1cccc(NC(=S)N(Cc2ccc(C)cc2)Cc2ccccn2)c1, the growth rescue was 1.55%. Cc1ccc(SC(=O)COc2ccc(C)c(C)c2)cc1 showed a growth rescue of -0.169%. CCCCCCCCn1c2c(c(=N)c3c1CCC3)CCCC2 showed a growth rescue of -1.32%. Molecule O=S(=O)(NCCCc1ccccc1)c1ccc(Br)cc1 has a growth rescue of 7.99%. Molecule CCc1ccc(NC(=O)N[C@H](C(=O)O)C(C)CC)cc1 (some centres not stated) has a growth rescue of -0.138%. Work on CC(=NCc1ccco1)c1c(C(F)(F)F)[nH]n(-c2nc3ccccc3s2)c1=O yielded a growth rescue of -0.486%. Work on COc1cccc2c(=O)n(CC(=O)N3CCCCCC3)ccc12 yielded a growth rescue of -0.593%. Molecule CN(C)CCOC(=O)C(c1ccccc1)C1(O)CCCC1 (configuration not stated) has a growth rescue of 0.536%. With O=C(NCCC1=CCCCC1)c1ccc(-n2cncn2)cc1 the growth rescue was 0.575%. CCC/C(=N\O)c1c[nH]c2ccccc12 gave a growth rescue of 0.247%. In the case of COc1ccc(C2COC(=O)C2=N)c(NC(=O)c2ccccc2)c1 (configuration not stated), the growth rescue is reported as -1.79%. For CC(Oc1ccc2ccccc2c1)C(=O)NNC(=S)NC(=O)c1ccco1 (configuration not stated), the growth rescue was 58.8% (active). In the case of COc1ccccc1C1CCN(C(=S)Nc2ccc(Br)cc2)CC1, the growth rescue is reported as 41.2% (active). COc1cc(OC)nc(N/N=C(\c2ccccc2)c2ccncc2)n1 showed a growth rescue of 0.409%. For CCCCNc1c(-c2cccc(Sc3ccc(OC)cc3)c2)nc2ccccn12, the growth rescue was 310% (active). In the case of Oc1c(CN2CCCC2)cc(COCc2ccccc2)c2cccnc12, the growth rescue is reported as 281% (active). Cc1ccc2c(c1)C(c1ccccc1)N(C(=O)c1ccc(F)cc1)CC(=O)N2 (configuration not stated) showed a growth rescue of 0.27%. With COc1ccc(N2CCN(c3ccc([N+](=O)[O-])cc3Cl)CC2)cc1 the growth rescue was -0.626%. In the case of COc1cc(C)ccc1OCC(=O)OCC(=O)c1ccc[nH]1, the growth rescue is reported as 62.4% (active). With COc1ccc(C(=O)NC(=S)NC2CCCCC2)cc1 the growth rescue was 0.972%. With O=c1c(/C=N/O)coc2ccc(Cl)cc12 the growth rescue was 412% (active). For CCN([C@H](CO)C(C)C)S(=O)(=O)c1ccccc1Br, the growth rescue was -0.487%. Work on COc1cc2c(cc1OC)C(C)N(S(=O)(=O)c1cnc(Cl)c(Cl)c1)CC2 (configuration not stated) yielded a growth rescue of 1.43%. Cc1cccc(NC(=O)c2cccc(C(=O)Nc3cccc(C)c3C)n2)c1C gave a growth rescue of -0.654%. Cc1ccc(-c2nc(CSCC(=O)NC3CCN(Cc4ccccc4)CC3)c(C)o2)cc1 gave a growth rescue of 0.251%. For CC1(C)C2CCC1(C)C(OC(=O)c1ccc(O)cc1)C2 (configuration not stated), the growth rescue was 518% (active). With Cc1c(NC(=O)CSc2cccc3cccnc23)c(=O)n(-c2ccccc2)n1C the growth rescue was 5.35%. With FC(F)(F)c1ccnc(Oc2ccc(C3=NCCS3)cc2)c1 the growth rescue was 4.54%. With Cc1ccccc1Nc1nnc(SCC(=O)c2cc3ccccc3o2)s1 the growth rescue was 0.609%. CC1=CC(C)(C)NC(=S)N1NC(=O)c1ccccc1Cl gave a growth rescue of 0.305%. For COc1ccc(/C=C(\C#N)C(=O)NCCCn2ccnc2)cc1, the growth rescue was -0.489%. In the case of COC(=O)c1nc(NC(=O)c2ccc(C(C)(C)C)cc2)n[nH]1, the growth rescue is reported as 0.045%.
